# Measurements published in article PMC8384837, “Expanding the binding specificity for RNA recognition by a PUF domain”.
# Numbering of substitutions follows the chain as printed.
# Tests used:
# Test in all cases: yeast three-hybrid, YBZ-1, SC-Leu-His + 0.5 mM 3-AT, 4 days
# Details in all cases: tags: N-Gal4 AD-HA kept; label: inside an RPR1-promoter hybrid RNA with tandem MS2 sites; ssRNA
# [1] = biological target: PUM1 PUF domain R7-ERG (Homo sapiens, UniProt Q14671 828-1176, S1079E;N1080R;E1083G)
# Summary of the method: (§1)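 The interaction score is the logarithmic change in variant frequency from input to selection. It uses log2, with a pseudocount of 1 for absent variants, and frequencies came from PCR-amplified, Illumina-sequenced repeat regions. The libraries were Pumilio-1 PUF domains randomized at the three base-contacting residues per repeat, co-expressed with matching RNA elements in strain YBZ-1 (LexA–MS2 coat fusion, HIS3 reporter). Plating lasted four days on SC-Leu (input) or SC-Leu-His + 0.5 mM 3-AT (selection).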
# [2] = biological target: PUM1 PUF domain R5-GTR (Homo sapiens, UniProt Q14671 828-1176, C1007G;R1008T;Q1011R)
# Summary of the method: as §1
# [3] = biological target: PUM1 PUF domain R5-SKN (Homo sapiens, UniProt Q14671 828-1176, C1007S;R1008K;Q1011N)
# Summary of the method: as §1
# [4] = biological target: PUM1 PUF domain R5-KAT (Homo sapiens, UniProt Q14671 828-1176, C1007K;R1008A;Q1011T)
# Summary of the method: as §1
# [5] = biological target: PUM1 PUF domain R5-RMV (Homo sapiens, UniProt Q14671 828-1176, C1007R;R1008M;Q1011V)
# Summary of the method: as §1
# [6] = biological target: PUM1 PUF domain R5-CKR (Homo sapiens, UniProt Q14671 828-1176, R1008K;Q1011R)
# Summary of the method: as §1
# [7] = biological target: PUM1 PUF domain R5-PRH (Homo sapiens, UniProt Q14671 828-1176, C1007P;Q1011H)
# Summary of the method: as §1
# [8] = biological target: PUM1 PUF domain R3-RSV (Homo sapiens, UniProt Q14671 828-1176, C935R;R936S;Q939V)
# Summary of the method: as §1
# [9] = biological target: PUM1 PUF domain R3-MPR (Homo sapiens, UniProt Q14671 828-1176, C935M;R936P;Q939R)
# Summary of the method: as §1
# [10] = biological target: PUM1 PUF domain R2-LFL (Homo sapiens, UniProt Q14671 828-1176, N899L;Y900F;Q903L)
# Summary of the method: as §1
# [11] = biological target: PUM1 PUF domain R8-RYV (Homo sapiens, UniProt Q14671 828-1176, N1122R;Q1126V)
# Summary of the method: as §1
# [12] = biological target: PUM1 PUF domain R8-PYY (Homo sapiens, UniProt Q14671 828-1176, N1122P;Q1126Y)
# Summary of the method: as §1
# [13] = biological target: T1, PUM1 PUF domain R6-VFH (Homo sapiens, UniProt Q14671 828-1176, N1043V;Y1044F;Q1047H)
# T1 sequence: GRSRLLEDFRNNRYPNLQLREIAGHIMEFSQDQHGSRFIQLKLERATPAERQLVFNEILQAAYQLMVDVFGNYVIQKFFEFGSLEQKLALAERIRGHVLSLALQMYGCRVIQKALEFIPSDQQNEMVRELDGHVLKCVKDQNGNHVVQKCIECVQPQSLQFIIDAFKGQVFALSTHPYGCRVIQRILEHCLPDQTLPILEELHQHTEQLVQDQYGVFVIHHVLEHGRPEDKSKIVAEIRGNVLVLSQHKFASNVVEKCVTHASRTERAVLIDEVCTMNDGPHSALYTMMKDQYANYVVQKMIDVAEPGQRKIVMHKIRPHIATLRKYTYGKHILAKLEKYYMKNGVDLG
# Summary of the method: as §1
# [14] = biological target: T2, PUM1 PUF domain R6-LWE (Homo sapiens, UniProt Q14671 828-1176, N1043L;Y1044W;Q1047E)
# T2 sequence: T1 sequence with V216L, F217W, H220E
# Summary of the method: as §1
# [15] = biological target: T3, PUM1 PUF domain R6-RWA (Homo sapiens, UniProt Q14671 828-1176, N1043R;Y1044W;Q1047A)
# T3 sequence: T1 sequence with V216R, F217W, H220A
# Summary of the method: as §1
# [16] = biological target: PUM1 PUF domain R4-VNC (Homo sapiens, UniProt Q14671 828-1176, N971V;H972N;Q975C)
# Summary of the method: as §1
# [17] = biological target: T4, PUM1 PUF domain R6-FWT (Homo sapiens, UniProt Q14671 828-1176, N1043F;Y1044W;Q1047T)
# T4 sequence: T1 sequence with V216F, F217W, H220T
# Summary of the method: as §1
# [18] = biological target: PUM1 PUF domain R4-EHI (Homo sapiens, UniProt Q14671 828-1176, N971E;Q975I)
# Summary of the method: as §1
# [19] = biological target: PUM1 PUF domain R1-NSR (Homo sapiens, UniProt Q14671 828-1176, S863N;R864S;Q867R)
# Summary of the method: as §1
# [20] = biological target: PUM1 PUF domain R1-GMK (Homo sapiens, UniProt Q14671 828-1176, S863G;R864M;Q867K)
# Summary of the method: as §1
sequence,measurement,setting,value
GGCUAGAACUAGUGGAUCCCCCGGCGCCCGGCGGCUCGAGCCCGGGUAAGUUUAAAUAGUCUGCAUGCCGCCGGGCGCCAUGCCUGCAGGUCGACUCUAGAAAACAUG,binding signal,[1],4.23 log2 enrichment (interaction score)
GGCUAGAACUAGUGGAUCCCCCGGCGCCCGGCGGCUCGAGCCCGGGUAAGUGUCAAUAGUCUGCAUGCCGCCGGGCGCCAUGCCUGCAGGUCGACUCUAGAAAACAUG,binding signal,[2],4.92 log2 enrichment (interaction score)
same,binding signal,[3],1.73 log2 enrichment (interaction score)
same,binding signal,[4],3.96 log2 enrichment (interaction score)
same,binding signal,[5],3.48 log2 enrichment (interaction score)
same,binding signal,[6],5.95 log2 enrichment (interaction score)
GGCUAGAACUAGUGGAUCCCCCGGCGCCCGGCGGCUCGAGCCCGGGUAAGUGUUAAUAGUCUGCAUGCCGCCGGGCGCCAUGCCUGCAGGUCGACUCUAGAAAACAUG,binding signal,[3],2.59 log2 enrichment (interaction score)
same,binding signal,[7],3.48 log2 enrichment (interaction score)
same,binding signal,[6],1.55 log2 enrichment (interaction score)
GGCUAGAACUAGUGGAUCCCCCGGCGCCCGGCGGCUCGAGCCCGGGUAAGUGUAAUUAGUCUGCAUGCCGCCGGGCGCCAUGCCUGCAGGUCGACUCUAGAAAACAUG,binding signal,[8],3.06 log2 enrichment (interaction score)
same,binding signal,[9],2.67 log2 enrichment (interaction score)
GGCUAGAACUAGUGGAUCCCCCGGCGCCCGGCGGCUCGAGCCCGGGUAAGUCUAAAUAGUCUGCAUGCCGCCGGGCGCCAUGCCUGCAGGUCGACUCUAGAAAACAUG,binding signal,[1],2.98 log2 enrichment (interaction score)
GGCUAGAACUAGUGGAUCCCCCGGCGCCCGGCGGCUCGAGCCCGGGUAAGUGUAAAAAGUCUGCAUGCCGCCGGGCGCCAUGCCUGCAGGUCGACUCUAGAAAACAUG,binding signal,[10],5.51 log2 enrichment (interaction score)
GGCUAGAACUAGUGGAUCCCCCGGCGCCCGGCGGCUCGAGCCCGGGUAAGCGUAAAUAGUCUGCAUGCCGCCGGGCGCCAUGCCUGCAGGUCGACUCUAGAAAACAUG,binding signal,[11],6.01 log2 enrichment (interaction score)
same,binding signal,[12],3.73 log2 enrichment (interaction score)
GGCUAGAACUAGUGGAUCCCCCGGCGCCCGGCGGCUCGAGCCCGGGUAAGUGAAAAUAGUCUGCAUGCCGCCGGGCGCCAUGCCUGCAGGUCGACUCUAGAAAACAUG,binding signal,[13],3.39 log2 enrichment (interaction score)
same,binding signal,[14],3.79 log2 enrichment (interaction score)
same,binding signal,[15],4.28 log2 enrichment (interaction score)
GGCUAGAACUAGUGGAUCCCCCGGCGCCCGGCGGCUCGAGCCCGGGUAAGUGUGAAUAGUCUGCAUGCCGCCGGGCGCCAUGCCUGCAGGUCGACUCUAGAAAACAUG,binding signal,[7],2.93 log2 enrichment (interaction score)
GGCUAGAACUAGUGGAUCCCCCGGCGCCCGGCGGCUCGAGCCCGGGUAAGUGUACAUAGUCUGCAUGCCGCCGGGCGCCAUGCCUGCAGGUCGACUCUAGAAAACAUG,binding signal,[16],3.19 log2 enrichment (interaction score)
GGCUAGAACUAGUGGAUCCCCCGGCGCCCGGCGGCUCGAGCCCGGGUAAGUGUAAAUAGUCUGCAUGCCGCCGGGCGCCAUGCCUGCAGGUCGACUCUAGAAAACAUG,binding signal,[17],4.41 log2 enrichment (interaction score)
same,binding signal,[11],4.92 log2 enrichment (interaction score)
same,binding signal,[18],3.46 log2 enrichment (interaction score)
same,binding signal,[12],2.84 log2 enrichment (interaction score)
same,binding signal,[9],0.58 log2 enrichment (interaction score)
same,binding signal,[7],3.22 log2 enrichment (interaction score)
same,binding signal,[15],5.03 log2 enrichment (interaction score)
GGCUAGAACUAGUGGAUCCCCCGGCGCCCGGCGGCUCGAGCCCGGGUAAGUGUAAAUUGUCUGCAUGCCGCCGGGCGCCAUGCCUGCAGGUCGACUCUAGAAAACAUG,binding signal,[19],0.4 log2 enrichment (interaction score)
same,binding signal,[20],3.16 log2 enrichment (interaction score)
GGCUAGAACUAGUGGAUCCCCCGGCGCCCGGCGGCUCGAGCCCGGGUAAGUGUAAAUCGUCUGCAUGCCGCCGGGCGCCAUGCCUGCAGGUCGACUCUAGAAAACAUG,binding signal,[19],2.5 log2 enrichment (interaction score)
